Assay results as given in PubChem BioAssay (NCI).
Compounds without any hit were thinned out: in the full panel of roughly 83,000, 20% have a hit.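 Compound tested at a single concentration for 48 hours in 96-well plates; a percent growth value below 10 was scored as active.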 The source made the active and inactive calls.

Columns and labels:
Assay in all cases: NCI-60 one-dose screen, 48 h (100 = growth as untreated, 0 = no growth, -100 = all killed)
EKVX NSCLC = conditions: 10 µM unless noted
SN12C renal = conditions: 10 µM unless noted
UO-31 renal = conditions: 10 µM unless noted
TK-10 renal = conditions: 10 µM unless noted
ACHN renal = conditions: 10 µM unless noted
CAKI-1 renal = conditions: 10 µM unless noted
A498 renal = conditions: 10 µM unless noted
CCRF-CEM leukemia = conditions: 10 µM unless noted
MOLT-4 leukemia = conditions: 10 µM unless noted
RPMI-8226 leukemia = conditions: 10 µM unless noted
OVCAR-8 ovarian = conditions: 10 µM unless noted
OVCAR-5 ovarian = conditions: 10 µM unless noted
OVCAR-4 ovarian = conditions: 10 µM unless noted
SK-OV-3 ovarian = conditions: 10 µM unless noted
IGROV1 ovarian = conditions: 10 µM unless noted
OVCAR-3 ovarian = conditions: 10 µM unless noted
HS 578T breast = conditions: 10 µM
NCI/ADR-RES ovarian = conditions: 10 µM unless noted
SK-MEL-2 melanoma = conditions: 10 µM unless noted
SR leukemia = conditions: 10 µM unless noted

Measured: growth

O=c1cc(-c2ccc3c(c2)OCCO3)oc2cc(Cl)ccc12
active: UO-31 renal -72.2% | TK-10 renal -78.2% | ACHN renal -70.1% | CAKI-1 renal 4.01% | A498 renal 8.97% | OVCAR-4 ovarian -12.5% | SK-OV-3 ovarian 2.04% | IGROV1 ovarian -9.4% | OVCAR-3 ovarian -40.2%
inactive: EKVX NSCLC 28.1% | SN12C renal 26% | CCRF-CEM leukemia 97% | MOLT-4 leukemia 101% | RPMI-8226 leukemia 28.8% | OVCAR-8 ovarian 13.5% | OVCAR-5 ovarian 32.8% | HS 578T breast 41.2% | NCI/ADR-RES ovarian 38.2%

NC(=S)N/N=C(/c1cccs1)C1CC1
inactive: SK-MEL-2 melanoma 160% | UO-31 renal 76.2% | TK-10 renal 124% | ACHN renal 83.9% | CAKI-1 renal 98.8% | A498 renal 106% | MOLT-4 leukemia 29.2% | SR leukemia 120% | RPMI-8226 leukemia 63.2% | OVCAR-5 ovarian 90.9% | OVCAR-4 ovarian 82.8% | SK-OV-3 ovarian 103% | IGROV1 ovarian 53.5% | OVCAR-3 ovarian 51.5%

NC(=O)Nc1ccc2ncnc(Nc3cccc(O)c3)c2c1
inactive: EKVX NSCLC 82.6% | SN12C renal 94.9% | UO-31 renal 80.1% | TK-10 renal 103% | ACHN renal 103% | CAKI-1 renal 84.8% | A498 renal 77.4% | CCRF-CEM leukemia 108% | MOLT-4 leukemia 98.8% | RPMI-8226 leukemia 112% | OVCAR-8 ovarian 98.9% | OVCAR-4 ovarian 112% | SK-OV-3 ovarian 87.5% | IGROV1 ovarian 107% | OVCAR-3 ovarian 82.8% | HS 578T breast 105% | NCI/ADR-RES ovarian 96.7%

O=c1c2sc3ncc(Cl)cc3c2nnn1-c1cccc(Cl)c1
inactive: SK-MEL-2 melanoma 92.9% | UO-31 renal 48.5% | TK-10 renal 93% | ACHN renal 46.1% | CAKI-1 renal 67.4% | A498 renal 63.1% | MOLT-4 leukemia 90.2% | SR leukemia 77.7% | RPMI-8226 leukemia 82.4% | SK-OV-3 ovarian 40.7% | IGROV1 ovarian 63% | OVCAR-3 ovarian 24.7%
active: OVCAR-4 ovarian -7.2%

CC(=O)Nc1ccc(Cl)cc1Cl
inactive: EKVX NSCLC 89.9% | SN12C renal 101% | UO-31 renal 76.2% | TK-10 renal 112% | ACHN renal 106% | CAKI-1 renal 73.4% | A498 renal 116% | CCRF-CEM leukemia 145% | MOLT-4 leukemia 71.3% | SR leukemia 44.3% | RPMI-8226 leukemia 121% | OVCAR-8 ovarian 97.6% | OVCAR-5 ovarian 102% | OVCAR-4 ovarian 105% | SK-OV-3 ovarian 108% | IGROV1 ovarian 60.8% | OVCAR-3 ovarian 118% | HS 578T breast 178% | NCI/ADR-RES ovarian 115%

O=C(O)/C=C(\c1nc2ccc([N+](=O)[O-])cc2[nH]1)c1cc(Cl)ccc1O
inactive: EKVX NSCLC 17.6% | SN12C renal 13.1% | UO-31 renal 17% | TK-10 renal 27.4% | ACHN renal 12.5% | SR leukemia 29.6% | OVCAR-8 ovarian 24.5% | OVCAR-5 ovarian 87.1% | SK-OV-3 ovarian 29.9% | IGROV1 ovarian 25.7% | HS 578T breast 45.9% | NCI/ADR-RES ovarian 17.7%
active: A498 renal 7.28% | CCRF-CEM leukemia 0.888% | MOLT-4 leukemia -4.02% | RPMI-8226 leukemia -15.7% | OVCAR-4 ovarian 8.51% | OVCAR-3 ovarian -16%

CCCCN(CCCC)CCC(=O)c1ccc(OC)c2ccccc12
inactive: EKVX NSCLC 92.8% | SN12C renal 94.9% | UO-31 renal 57.9% | TK-10 renal 97.8% | ACHN renal 92.3% | CAKI-1 renal 52.1% | A498 renal 107% | CCRF-CEM leukemia 35.7% | MOLT-4 leukemia 28.6% | SR leukemia 38.9% | RPMI-8226 leukemia 35.6% | OVCAR-8 ovarian 75.3% | OVCAR-4 ovarian 102% | SK-OV-3 ovarian 107% | OVCAR-3 ovarian 83% | HS 578T breast 106% | NCI/ADR-RES ovarian 107%

c1ccc2c(c1)cnc1ccccc12
active: A498 renal -7.57%
inactive: EKVX NSCLC 115% | SN12C renal 95.5% | UO-31 renal 95.2% | TK-10 renal 116% | ACHN renal 100% | CCRF-CEM leukemia 97.8% | OVCAR-8 ovarian 97.5% | OVCAR-5 ovarian 92.2% | OVCAR-4 ovarian 96.3% | SK-OV-3 ovarian 96.1% | IGROV1 ovarian 121% | HS 578T breast 100% | NCI/ADR-RES ovarian 101%

N#Cc1c(N)n(C2OC(CO)C(O)C2O)c2ncnc(N)c12 (stereo not drawn)
active: EKVX NSCLC -20.3% | SN12C renal 6.49% | UO-31 renal -42.1% | TK-10 renal -9.6% | ACHN renal 8.86% | CCRF-CEM leukemia -45.1% | OVCAR-8 ovarian -13.1% | OVCAR-5 ovarian -11.4% | OVCAR-4 ovarian 0.621% | SK-OV-3 ovarian -0.358% | IGROV1 ovarian -63% | OVCAR-3 ovarian -62.1% | HS 578T breast -19.2% | NCI/ADR-RES ovarian -7.81%

Cc1ccc2nc(CN(CCN(Cc3nc4ccc(C)cc4[nH]3)Cc3nc4ccc(C)cc4[nH]3)Cc3nc4ccc(C)cc4[nH]3)[nH]c2c1
active: EKVX NSCLC -97.5% | SN12C renal -96.7% | UO-31 renal -73.7% | TK-10 renal -80.9% | ACHN renal -99.2% | A498 renal -94% | CCRF-CEM leukemia -61.7% | OVCAR-8 ovarian -71.8% | OVCAR-5 ovarian -67.8% | OVCAR-4 ovarian -99.2% | SK-OV-3 ovarian -94.6% | IGROV1 ovarian -95.2% | OVCAR-3 ovarian -94.4% | HS 578T breast -74.1% | NCI/ADR-RES ovarian -72.5%

O=c1cc(N2CCOCC2)oc2c(-c3ccc4c(c3)OCCO4)csc12
active: EKVX NSCLC 9.76% | UO-31 renal 1% | TK-10 renal -14.5% | ACHN renal 6.19% | A498 renal -41% | MOLT-4 leukemia 4.69% | RPMI-8226 leukemia -0.399% | SK-OV-3 ovarian -17.3% | IGROV1 ovarian -9.54% | HS 578T breast -7.53%
inactive: SN12C renal 20.2% | CCRF-CEM leukemia 28% | SR leukemia 13.9% | OVCAR-8 ovarian 13.8% | OVCAR-4 ovarian 11.5% | OVCAR-3 ovarian 19.1% | NCI/ADR-RES ovarian 16.5%

CCOc1ccc([C@@H]2[C@@H](Oc3ccccc3)C(=O)N2c2cc(OC)c(OC)c(OC)c2)cc1
active: A498 renal -9.61% | CCRF-CEM leukemia 7.6% | MOLT-4 leukemia 5.59% | SR leukemia 5.44% | RPMI-8226 leukemia 5.16% | OVCAR-3 ovarian -8.31%
inactive: EKVX NSCLC 43.5% | SN12C renal 31.4% | UO-31 renal 35.3% | TK-10 renal 48.1% | ACHN renal 25.3% | OVCAR-8 ovarian 24.2% | OVCAR-5 ovarian 43% | OVCAR-4 ovarian 43.9% | SK-OV-3 ovarian 29.6% | IGROV1 ovarian 21.5% | HS 578T breast 34.6% | NCI/ADR-RES ovarian 14%

COc1ccc([C@@H]2[C@@H](Cl)C(=O)N2c2cc(OC)c(OC)c(OC)c2)cc1C
active: A498 renal -7.32% | CCRF-CEM leukemia 9.56% | MOLT-4 leukemia 8.89% | SR leukemia 9.63% | RPMI-8226 leukemia 8.48% | OVCAR-3 ovarian -5.67%
inactive: EKVX NSCLC 44.2% | SN12C renal 31.2% | UO-31 renal 38.8% | TK-10 renal 71.3% | ACHN renal 31.6% | OVCAR-8 ovarian 14.8% | OVCAR-5 ovarian 59.7% | OVCAR-4 ovarian 39.1% | SK-OV-3 ovarian 30.4% | IGROV1 ovarian 31.6% | HS 578T breast 47.9% | NCI/ADR-RES ovarian 16%

COc1ccc(/C=C(/C(=O)N2CCN(c3ccccc3)CC2)c2cc(OC)c(OC)c(OC)c2)cc1O
active: A498 renal -3.6% | CCRF-CEM leukemia 8.16% | MOLT-4 leukemia 8.78% | SR leukemia 9.53% | OVCAR-3 ovarian -33.1% | NCI/ADR-RES ovarian 3.09%
inactive: EKVX NSCLC 41% | SN12C renal 31.4% | UO-31 renal 45.6% | TK-10 renal 64% | ACHN renal 33.1% | RPMI-8226 leukemia 10.9% | OVCAR-8 ovarian 14.1% | OVCAR-5 ovarian 51.2% | OVCAR-4 ovarian 55.7% | SK-OV-3 ovarian 30.4% | IGROV1 ovarian 32.2% | HS 578T breast 39.1%

COc1cccc(OCC(O)CN2CCN(c3ccccc3)CC2)c1 (stereo not drawn)
inactive: EKVX NSCLC 103% | SN12C renal 105% | UO-31 renal 96.3% | TK-10 renal 151% | ACHN renal 109% | A498 renal 90.6% | CCRF-CEM leukemia 121% | OVCAR-8 ovarian 103% | OVCAR-5 ovarian 105% | OVCAR-4 ovarian 97.4% | SK-OV-3 ovarian 106% | IGROV1 ovarian 107% | OVCAR-3 ovarian 112% | HS 578T breast 117% | NCI/ADR-RES ovarian 100%

COc1ccc(/C(=C\c2cc(OC)c(OC)c(OC)c2)C(=O)N2CCNCC2)cc1
inactive: EKVX NSCLC 105% | SN12C renal 101% | UO-31 renal 83.4% | TK-10 renal 94.6% | ACHN renal 98% | A498 renal 85.6% | CCRF-CEM leukemia 96.1% | MOLT-4 leukemia 87.2% | SR leukemia 94.6% | RPMI-8226 leukemia 95.1% | OVCAR-8 ovarian 105% | OVCAR-5 ovarian 102% | OVCAR-4 ovarian 110% | SK-OV-3 ovarian 108% | IGROV1 ovarian 102% | OVCAR-3 ovarian 108% | HS 578T breast 102% | NCI/ADR-RES ovarian 98.3%

CCCc1n(Cc2ccc3ccccc3n2)cc[n+]1Cc1ccc2ccccc2n1
inactive: EKVX NSCLC 58.1% | UO-31 renal 86.5% | TK-10 renal 62.1% | ACHN renal 98.1% | A498 renal 35.4% | CCRF-CEM leukemia 36.2% | SR leukemia 13% | OVCAR-8 ovarian 35.6% | OVCAR-5 ovarian 47.7% | SK-OV-3 ovarian 61.6% | IGROV1 ovarian 30.6% | HS 578T breast 58.8% | NCI/ADR-RES ovarian 98.4%
active: SN12C renal 9.65% | RPMI-8226 leukemia -10.8% | OVCAR-4 ovarian 8.56% | OVCAR-3 ovarian 9.64%

CC(=O)c1cc(C(=O)c2ccc3c(c2)Sc2ccccc2N3)c2c(C)cccn12
active: A498 renal -5.33% | OVCAR-3 ovarian -27.5% | NCI/ADR-RES ovarian 9.46%
inactive: EKVX NSCLC 38.1% | SN12C renal 35.5% | UO-31 renal 34.1% | TK-10 renal 56.9% | ACHN renal 32.4% | CCRF-CEM leukemia 16.3% | MOLT-4 leukemia 12% | SR leukemia 12.8% | RPMI-8226 leukemia 15.7% | OVCAR-8 ovarian 18.8% | OVCAR-5 ovarian 45.4% | OVCAR-4 ovarian 47% | SK-OV-3 ovarian 25.1% | IGROV1 ovarian 34.1% | HS 578T breast 56.2%
